# Screening results as filed in PubChem.
# This is a sample that favours compounds with a hit; in the whole collection about 4.2% have one here.
# RecA splice inh – blocks M. tuberculosis RecA intein splicing. cell-free RecA intein splicing, fluorescence. 290,000 tested, 0.75% active. inhibition, % (concentration not given with the values). P9WHJ3. AID 2221; in the data active means inhibition above about 30%
# Mtb FBA inh – Mtb fructose-bisphosphate aldolase inhibition; 360,000 tested, 2.3% active; purified M. tuberculosis FBA, fluorescence read-out; inhibition, % at 1 µM; P9WQA3; in the data active means inhibition above about 27%
# BJeLR lethal – BJeLR cell viability loss; inhibition, % (concentration not given with the values); 300,000 tested, 0.17% active; AID 1554; BJeLR (HRASV12) viability, CellTiter-Glo ATP luminescence, 48 h; in the data active means inhibition above about 50%
# GDH-TPI inh – counter-screen for M. tuberculosis FBA inhibitors: GDH-TPI coupled enzymes. GDH-TPI coupled enzyme counterscreen, NADH absorbance. inhibition, % at 4.8 µM. 360,000 tested, 1.2% active. AID 588335; in the data active means inhibition above about 30%
# PrPC TRFRET – cell surface PrPC inhibition, primary TR-FRET screen. P04156. TR-FRET read-out. inhibition, % at 13.8 µM. 370,000 tested, 0.43% active. AID 720596; in the data active means inhibition above about 24%
# PrPC TRFRET cf – cell surface PrPC inhibition, TR-FRET confirmation | shares compounds with PrPC TRFRET | cell surface PrPC level | inhibition, % at 13.8 µM | 1,500 tested, 65% active | AID 743200; in the data active means inhibition above about 25%
# LD9 cytotox – counter-screen for PrPc inhibitors: cytotoxicity in LD9 cells. luminescence viability. 1,500 tested, 29% active. shares compounds with PrPC TRFRET. inhibition, % at 13.8 µM; in the data active means inhibition above about 9.5%
# Hits are given with their value; . = inactive; / = no result shown; + = active, no number.
SMILES,RecA splice inh,Mtb FBA inh,BJeLR lethal,GDH-TPI inh,PrPC TRFRET,PrPC TRFRET cf,LD9 cytotox
Cc1coc2cc3oc(=O)c4c(c3cc12)CCCC4,.,.,.,.,.,/,/
O=C(COc1nsnc1N1CCOCC1)Nc1ccc(Cl)cc1,.,.,.,.,25.6,.,.
NC(=O)c1nnn(Cc2cc(Cl)c(C(=O)c3ccc(Cl)cc3)c(Cl)c2)c1N,/,/,/,/,34.6,27.7,.
CCOc1ccc(NC(=O)C2CCCN(S(=O)(=O)c3ccc4c(c3)C(C)(C)C(=O)N4C)C2)cc1 (stereo unspecified),/,.,/,.,39,33,.
CS(=O)(=O)c1ccc2nc(NC(=O)c3cc([N+](=O)[O-])cc([N+](=O)[O-])c3)sc2c1,.,.,.,.,.,/,/
CC(C)N1CCc2c(sc(NC(=O)c3ccc([N+](=O)[O-])o3)c2C(N)=O)C1,.,.,.,.,48.6,62.5,54.3
Cc1ccc(C(=O)NCc2ccncc2)cc1S(=O)(=O)Nc1cccc(C)c1C,.,.,.,.,24,32,.
S=c1nc[nH]c2c1[nH]c1ccc(Cl)cc12,.,.,.,.,42.6,131.5,.
COc1ccc2c(C)c(C(=O)O)oc2c1,.,.,.,.,28,30,.
O=C(CSc1nnc(SCc2cccc3ccccc23)s1)c1ccc(F)cc1,/,/,/,/,.,/,/
COc1ccc(-c2c(C(=O)c3ccccc3)[nH]c(N)c2C(=O)NCCc2c[nH]c3ccccc23)cc1,/,/,/,/,.,/,/
CCc1ccccc1NC(=S)N(CCCN(C)C)Cc1cc2cc3c(cc2[nH]c1=O)OCO3,.,.,.,.,.,/,/
CSc1nc(C)c2cc(C)oc2n1,.,.,.,.,.,/,/
O=C(CSc1ccc2ccccc2n1)N/N=C/c1ccc(O)cc1,.,.,.,.,24.9,.,.
O=C(N/N=C/c1ccc(O)cc1O)c1ccc(NC(=O)C2CCCCC2)cc1,.,.,.,.,34,37,.
CSCCCNC(=O)CN1C(=O)C2CCCCN2C(=O)c2ccccc21 (stereo unspecified),/,/,/,/,.,/,/
c1ccc2cc3[nH]c(CNc4nc(N5CCOCC5)nc5c4ncn5-c4ccsc4)nc3cc2c1,/,/,/,/,25.4,37.6,13.3
Cc1ccc(Cc2c(-c3ccco3)nc3ccc(Br)cn23)cc1,/,.,/,/,34,57,.
CCc1cc(=O)oc2c(C)c(OCC(=O)NCCCN3CCCC3=O)ccc12,.,.,.,.,.,/,/
CCOC(=O)c1c(C)[nH]c(C(=O)N/N=C/c2cccc(OC)c2)c1C,.,.,.,.,.,/,/
COC(=O)c1ccc(S(=O)(=O)N2CCC(NC(=O)CCC3CCCC3)CC2)cc1,/,/,/,/,.,/,/
COc1cccc(NC2c3ccccc3C(=O)N2Cc2ccccc2Cl)c1 (stereo unspecified),.,.,.,.,29.4,.,.
CNC(=O)COc1ccccc1C(=O)Nc1ccc2c(c1)oc1ccccc12,.,.,.,.,31.1,31.7,.
c1ccc2[nH]c(CSc3ncnc4c3oc3ccccc34)nc2c1,.,.,.,.,29,26,.
O=C(NCc1ccccn1)c1ccc2c(=O)n3nc(Nc4ccccc4)sc3nc2c1,.,.,.,.,.,/,/
SMILES,RecA splice inh,Mtb FBA inh,BJeLR lethal,GDH-TPI inh,PrPC TRFRET,PrPC TRFRET cf,LD9 cytotox
C[C@H](O)[C@@H]1CN2CCc3ccc(N4CCOCC4)cc3[C@@H]2C[C@@H]1N(C)C(=O)c1ccccc1F,/,/,/,/,.,/,/
O=C1C(=O)c2cccnc2-c2ncccc21,/,.,/,/,31,62,99
COC(=O)Cc1c(C)c2ccc(O)c(CNCc3ccc(OC)c(OC)c3)c2oc1=O,.,+,.,.,25.0,.,.
CCOC(=O)c1c(-c2ccc(C)s2)csc1N,.,.,.,.,70.4,53.8,.
Cc1ccccc1N/N=C1\CCCNC1=O,.,.,.,.,.,/,/
COc1cc(OC)c2c(=O)cc(-c3ccccc3)oc2c1,.,.,.,.,.,/,/
COc1ccc(-c2nc3c(C)cc(Br)cn3c2CC(C)(C)C)cc1OC,/,.,/,/,41.9,51.8,.
Oc1cc2c(cc1O)C1c3ccc(O)c(O)c3OCC1(O)C2 (stereo unspecified),/,.,/,.,42,55,.
COC(=O)C1=C(C)N(C)C(=NCc2cc(OC)c(OC)c(OC)c2)NC1c1cccc(Cl)c1 (stereo unspecified),/,/,/,/,.,/,/
O=C(Nc1ccc(OC(F)F)c(Cl)c1)Nc1ccc2c(c1)OCO2,.,.,.,.,28.9,.,.
Cc1[nH]nc2c1C(C1CC=CCC1)C(C#N)=C(N)O2 (stereo unspecified),/,.,/,.,.,/,/
CN(C)c1cc(Nc2ccc(O)cc2)c([N+](=O)[O-])c2nonc12,.,.,.,.,.,/,/
CN1C(=O)C(C)(C)c2cc(S(=O)(=O)N3CCCC(C(=O)Nc4ccc(Cl)cc4)C3)ccc21 (stereo unspecified),.,.,.,.,81,73,.
CCOc1ccc(NC(=O)CCSc2ccc3ccccc3n2)cc1,.,.,.,.,61.9,60.2,.
COc1ccc(CC2C(=O)NC(C)C(=O)N(C)C3Cc4ccc(cc4)Oc4cc(ccc4O)CC(C(=O)NC(C)C(=O)NC(C)C(=O)N2C)N(C)C3=O)cc1 (stereo unspecified),/,.,/,.,83,90,34
CCOC(=O)CN1C(=O)N(c2ccc(OC)cc2)[C@H]2CC3c4ccccc4C[C@]3(C)[C@@H](C(=O)N(C)C3CCCCC3)C[C@H]21 (stereo partly specified),/,/,/,/,.,/,/
Cn1cccc1C(=O)N1CCN(S(=O)(=O)c2ccc(F)cc2)CC1,/,/,/,/,.,/,/
N#Cc1cnn(-c2nc(SCc3ccccc3)nc3sc4c(c23)CCCC4)c1N,.,.,.,.,.,/,/
CCS(=O)(=O)c1ncc(Cl)c(C(=O)Nc2ccc(S(=O)(=O)N3CCCC(C)C3)cc2)n1 (stereo unspecified),.,.,.,.,.,/,/
CC[C@H](CO)Nc1nc(Nc2cccc(Cl)c2)c2ncn(C(C)C)c2n1,.,.,.,.,25,.,11
O=C(C1CC1)N1CCc2cc(Br)c(S(=O)(=O)NCCCN3CCCCC3)cc21,/,/,/,/,.,/,/
CCOC(=O)c1c(C)[nH]c(C(=O)C(C)OC(=O)c2cccc(OCc3c(C)noc3C)c2)c1C (stereo unspecified),.,.,.,.,38.3,26.3,.
CCC(=O)N/N=C/c1ccc(-c2ccc([N+](=O)[O-])cc2)o1,.,.,.,.,.,/,/
C=CC#CC[N+]1(CC#Cc2ccccc2)CCOCC1,.,.,.,.,38,44,.
CN(c1ccc(Cl)cc1)c1cc(=O)n(C)c2ccccc12,.,.,.,.,25,.,.
O=c1nc(SCc2cccc(C(F)(F)F)c2)nc2ccccn12,.,.,.,.,34.0,.,.
COC(=O)c1cc2c(c3c4cc(F)ccc4n(S(=O)(=O)c4ccc(OC)cc4)c13)C(=O)N(C)C2,/,/,/,/,.,/,/
CCOC(=O)c1sc2ncnc(Nc3cccc(C(=O)O)c3)c2c1C,/,.,.,.,.,/,/
O=C(Nc1nc2ccccc2n1CCN1CCOCC1)c1ccc(COc2ccccc2Br)o1,.,.,.,.,.,/,/
O=C(C1CCN(c2ncnc3c2sc2cccc(F)c23)CC1)N1CCN(C(=O)C2CCCO2)CC1 (stereo unspecified),/,/,/,/,.,/,/
